Source: PubChem BioAssay
Activity calls are given as the source filed them.

Key:
[1] = small molecules captured by biotinylated probe aFSTL3 – biochemical, small-molecule microarray, fluorescence 635/667, stem cell growth factor project, primary screen (AID 1064); details: higher = more signal;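 further: measures binding of the biotinylated anti-FSTL3 antibody to printed compounds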
[2] = binders from COS7 lysate, DM2A8 probe, primary screen, torsin A project, cell lysate, small-molecule microarray, fluorescence 635/667 (AID 1065); details: higher = more signal, COS7 lysate expressing mutant human TOR1A
[3] = small molecules captured by biotinylated probe aFGF2 – biochemical, small-molecule microarray, fluorescence 635/667, stem cell growth factor project, primary screen (AID 1067); details: higher = more signal;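 further: measures binding of biotinylated aFGF2 protein to printed compounds on slides; z-score merges feature fluorescence and signal-to-noise across triplicate slides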
[4] = small molecules captured by biotinylated probe aFGF10 – biochemical, small-molecule microarray, fluorescence 635/667, stem cell growth factor project, primary screen (AID 1071); details: higher = more signal;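 further: score merges 667 nm spot intensity and signal to noise from triplicate slides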
[5] = molecular target: Neurogenic locus notch homolog protein 2 (Homo sapiens) (UniProt Q04721); assay: small molecules binding Notch2 protein – biochemical, small-molecule microarray, 635 nm fluorescence, stem cell growth factors, primary screen (AID 1073); details: higher = more signal
[6] = molecular target: Pro-neuregulin-1, membrane-bound isoform (Homo sapiens) (UniProt Q02297); assay: small molecules binding neuregulin-1 protein – biochemical, small-molecule microarray, fluorescence 635/667, psychiatric disease protein project, primary screen (AID 1075); details: NRG1 binding, 635 nm fluorescence, higher = more signal;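 further: score combines 667 nm spot fluorescence with signal to noise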
[7] = system: Neuregulin-1 EGF-like domain; assay: small molecules binding NRG1 EGF domain – biochemical, small-molecule microarray, 635 nm fluorescence, primary screen (AID 1081); details: higher = more signal;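 further: binding of the protein to compounds printed on small-molecule microarray slides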
[8] = FRG1 expression reporter modulators in myotubes – cell-based, C2C12 myotubes, firefly/Renilla luciferase, luminescence, FRG1 inhibition for FSHD, primary screen (AID 1084); details: FRG1 promoter luciferase, higher = more signal, called active from +8 up or from −8 down
[9] = small molecules captured by biotinylated probe aFST – biochemical, small-molecule microarray, fluorescence 635/667, stem cell growth factor project, primary screen (AID 1086); details: higher = more signal;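 further: score merges 667 nm fluorescence with signal-to-noise of each printed compound spot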
[10] = binders of probe aHhip on microarray, primary screen, stem cell growth factor project, biochemical, small-molecule microarray, fluorescence 635/667 (AID 1087); details: higher = more signal;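 further: score merges spot fluorescence at 667nm with spot signal to noise ratio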
[11] = system: PRMT1 (protein arginine N-methyltransferase 1); assay: small molecules binding arginine methyltransferase PRMT1 – biochemical, small-molecule microarray, 635 nm fluorescence, primary screen (AID 1088); details: higher = more signal;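 further: binding of Prmt1 protein to compounds spotted on small-molecule microarray slides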
[12] = growth effects on S. cerevisiae YJM789 – YJM789 clinical isolate, OD600, 24 h, basal, primary screen (AID 1089); details: higher = more signal, called active from +8 up or from −8 down;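 further: growth of clinical yeast isolate S. cerevisiae YJM 789 seeded 1000 cells per well; test concentration not given here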
[13] = S. pombe growth modifiers, basal conditions – strain 972, OD600, 24 h, no modulator, primary screen (AID 1090);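 further: basal condition with compound alone and no growth modifier present; test concentration not given here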; details: S. pombe 972 growth, higher = more signal, called active from +8 up or from −8 down
[14] = budding yeast growth modifiers under rapamycin – strain BY4716, OD600, 96 h, primary screen (AID 1091); further: test concentration not given here; details: S. cerevisiae BY4716 + rapamycin, higher = more signal, called active from +8 up or from −8 down
[15] = molecular target: Torsin-1A-interacting protein 2 (Homo sapiens) (UniProt Q8NFQ8); assay: small molecules binding lysate-expressed LULL1 – cell lysate, human LULL1 lysate, 635/667 nm fluorescence, primary screen (AID 1092); details: small-molecule microarray, hLULL1 lysate binding, 635 nm fluorescence; higher = more signal;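 further: probe is lysate of COS7 cells overexpressing human LULL1; score merges per-feature 667 nm fluorescence with signal-to-noise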
[16] = optical density change of DRC41 E. coli – strain DRC41, OD650, 24 h, E. coli filamentation project, primary screen (AID 1093);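 further: MC1000 strain lacking acrAB efflux and sulA so SOS filamentation is blocked; test concentration not given here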; details: E. coli DRC41 growth, higher = more signal, called active from +8 up or from −8 down
[17] = probe aLefty2 binding to arrayed compounds – biochemical, biotinylated probe, 635/667 nm fluorescence, primary screen (AID 1094); details: small-molecule microarray, higher = more signal;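 further: score merges spot fluorescence near 667 nm with spot signal-to-noise ratio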
[18] = system: Noggin (protein binding on small-molecule microarray); assay: small molecules binding Noggin protein – biochemical, 635/667 nm fluorescence, primary screen (AID 1095); details: 635 nm fluorescence, higher = more signal;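 further: score merges 667 nm feature fluorescence with signal to noise over triplicate slides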
[19] = molecular target: Neurogenic locus notch homolog protein 3 (Homo sapiens) (UniProt Q9UM47); assay: small molecules binding NOTCH3 protein – biochemical, 635/667 nm fluorescence, primary screen (AID 1096); details: small-molecule microarray, 635 nm fluorescence, higher = more signal
[20] = probe aEGFR binding to arrayed compounds – biochemical, biotinylated probe, 635/667 nm fluorescence, primary screen (AID 1097); details: small-molecule microarray, higher = more signal;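 further: probe is a biotinylated anti-EGFR antibody binding compounds printed on slides; score combines fluorescence near 667 nm and signal to noise of each spot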

Chain of Neurogenic locus notch homolog protein 3 (Homo sapiens) (Q9UM47 whole entry, looked up): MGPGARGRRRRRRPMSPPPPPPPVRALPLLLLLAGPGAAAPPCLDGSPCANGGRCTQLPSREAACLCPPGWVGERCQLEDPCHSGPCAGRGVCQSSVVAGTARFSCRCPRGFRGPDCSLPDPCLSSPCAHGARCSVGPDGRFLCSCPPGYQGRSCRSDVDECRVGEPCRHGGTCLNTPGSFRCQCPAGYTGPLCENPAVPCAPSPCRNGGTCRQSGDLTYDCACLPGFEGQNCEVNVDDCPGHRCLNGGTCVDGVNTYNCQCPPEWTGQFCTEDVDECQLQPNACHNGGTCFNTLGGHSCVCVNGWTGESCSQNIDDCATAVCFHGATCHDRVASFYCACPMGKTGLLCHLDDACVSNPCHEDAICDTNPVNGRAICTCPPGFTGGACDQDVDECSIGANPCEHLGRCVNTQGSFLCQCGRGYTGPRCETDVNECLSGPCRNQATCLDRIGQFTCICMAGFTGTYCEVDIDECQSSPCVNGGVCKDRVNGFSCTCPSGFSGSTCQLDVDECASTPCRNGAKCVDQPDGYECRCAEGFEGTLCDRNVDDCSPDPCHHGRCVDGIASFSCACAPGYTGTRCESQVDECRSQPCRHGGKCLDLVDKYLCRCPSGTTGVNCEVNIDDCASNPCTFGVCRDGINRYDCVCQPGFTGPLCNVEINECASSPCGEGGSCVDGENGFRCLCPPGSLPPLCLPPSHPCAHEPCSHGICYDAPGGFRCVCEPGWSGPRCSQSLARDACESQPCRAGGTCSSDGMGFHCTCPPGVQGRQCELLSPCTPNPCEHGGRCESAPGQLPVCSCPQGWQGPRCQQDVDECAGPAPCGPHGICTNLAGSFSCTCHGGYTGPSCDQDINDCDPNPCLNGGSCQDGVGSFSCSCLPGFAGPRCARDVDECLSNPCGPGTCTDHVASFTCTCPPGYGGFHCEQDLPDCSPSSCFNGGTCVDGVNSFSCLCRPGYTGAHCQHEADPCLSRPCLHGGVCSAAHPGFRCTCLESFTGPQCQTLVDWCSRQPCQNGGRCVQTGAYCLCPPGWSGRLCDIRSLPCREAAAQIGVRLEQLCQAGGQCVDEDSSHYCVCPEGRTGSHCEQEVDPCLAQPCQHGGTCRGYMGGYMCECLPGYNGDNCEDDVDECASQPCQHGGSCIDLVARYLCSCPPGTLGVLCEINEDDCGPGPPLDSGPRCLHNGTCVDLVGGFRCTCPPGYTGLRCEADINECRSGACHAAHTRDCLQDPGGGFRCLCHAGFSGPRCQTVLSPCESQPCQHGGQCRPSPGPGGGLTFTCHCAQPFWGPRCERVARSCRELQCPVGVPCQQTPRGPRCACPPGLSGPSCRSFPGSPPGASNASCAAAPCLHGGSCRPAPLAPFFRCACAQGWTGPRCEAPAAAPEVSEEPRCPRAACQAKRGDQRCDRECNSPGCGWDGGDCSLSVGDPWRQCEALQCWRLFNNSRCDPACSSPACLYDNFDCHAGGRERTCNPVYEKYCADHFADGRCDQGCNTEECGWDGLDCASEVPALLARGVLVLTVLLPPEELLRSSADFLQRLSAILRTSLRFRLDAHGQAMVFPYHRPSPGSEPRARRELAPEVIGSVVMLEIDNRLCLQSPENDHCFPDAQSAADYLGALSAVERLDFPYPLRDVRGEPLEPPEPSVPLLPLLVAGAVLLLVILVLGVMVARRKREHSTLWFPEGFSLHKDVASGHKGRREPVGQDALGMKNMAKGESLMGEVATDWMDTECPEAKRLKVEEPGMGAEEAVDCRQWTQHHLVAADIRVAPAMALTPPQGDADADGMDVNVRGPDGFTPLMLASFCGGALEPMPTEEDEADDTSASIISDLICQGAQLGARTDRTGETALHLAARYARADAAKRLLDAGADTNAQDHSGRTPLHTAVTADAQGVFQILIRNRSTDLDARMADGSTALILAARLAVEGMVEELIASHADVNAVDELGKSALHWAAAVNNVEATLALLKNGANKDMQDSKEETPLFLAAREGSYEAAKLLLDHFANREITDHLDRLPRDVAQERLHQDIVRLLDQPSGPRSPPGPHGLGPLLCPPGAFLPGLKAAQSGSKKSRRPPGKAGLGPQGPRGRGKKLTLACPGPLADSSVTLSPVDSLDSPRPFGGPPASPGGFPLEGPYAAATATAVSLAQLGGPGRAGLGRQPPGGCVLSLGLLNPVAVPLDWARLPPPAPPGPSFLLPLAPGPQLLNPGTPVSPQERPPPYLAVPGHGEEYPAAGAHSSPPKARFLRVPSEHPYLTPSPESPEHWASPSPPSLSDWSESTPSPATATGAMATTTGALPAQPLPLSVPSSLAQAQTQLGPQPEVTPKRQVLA
Chain of Pro-neuregulin-1, membrane-bound isoform (Homo sapiens) (Q02297 whole entry, looked up, the tested form may be a part, canonical isoform): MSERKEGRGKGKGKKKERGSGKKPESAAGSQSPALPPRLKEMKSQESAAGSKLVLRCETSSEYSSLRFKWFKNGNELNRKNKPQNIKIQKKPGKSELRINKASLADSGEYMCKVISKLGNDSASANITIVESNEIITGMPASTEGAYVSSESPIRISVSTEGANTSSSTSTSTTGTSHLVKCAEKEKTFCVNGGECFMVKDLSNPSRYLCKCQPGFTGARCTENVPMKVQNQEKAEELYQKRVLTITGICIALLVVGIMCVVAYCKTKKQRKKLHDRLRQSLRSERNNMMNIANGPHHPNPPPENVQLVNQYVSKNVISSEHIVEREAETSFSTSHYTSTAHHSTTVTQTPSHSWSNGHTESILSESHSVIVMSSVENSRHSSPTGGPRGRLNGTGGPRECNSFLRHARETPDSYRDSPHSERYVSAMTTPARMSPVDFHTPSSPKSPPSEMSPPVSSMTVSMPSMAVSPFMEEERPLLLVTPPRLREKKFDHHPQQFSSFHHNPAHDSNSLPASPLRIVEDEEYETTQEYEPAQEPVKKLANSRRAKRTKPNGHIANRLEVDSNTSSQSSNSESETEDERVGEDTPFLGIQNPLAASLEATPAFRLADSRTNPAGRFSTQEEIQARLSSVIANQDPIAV
Chain of Torsin-1A-interacting protein 2 (Homo sapiens) (Q8NFQ8 whole entry, looked up): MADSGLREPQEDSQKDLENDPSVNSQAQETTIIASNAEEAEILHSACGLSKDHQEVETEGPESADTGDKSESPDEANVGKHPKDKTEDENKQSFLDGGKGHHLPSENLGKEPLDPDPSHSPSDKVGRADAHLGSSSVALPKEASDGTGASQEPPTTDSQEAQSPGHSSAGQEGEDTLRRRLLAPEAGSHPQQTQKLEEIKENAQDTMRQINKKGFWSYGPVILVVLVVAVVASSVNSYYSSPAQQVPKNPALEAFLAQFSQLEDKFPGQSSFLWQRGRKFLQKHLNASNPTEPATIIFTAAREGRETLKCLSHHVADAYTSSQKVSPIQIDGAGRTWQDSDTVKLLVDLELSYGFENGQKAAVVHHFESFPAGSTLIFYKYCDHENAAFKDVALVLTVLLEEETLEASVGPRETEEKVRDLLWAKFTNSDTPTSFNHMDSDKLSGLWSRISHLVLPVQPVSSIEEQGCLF

COC(=O)c1c(CC[C@@H](CO)NC(=O)Nc2ccc(OC)cc2)oc(C(=O)Cc2ccccc2)c1C(=O)OC
composite z-score [1]: -0.211 | composite z-score [2]: 0.469 | composite z-score [3]: -0.0924 | composite z-score [4]: 0.411 | composite z-score [5]: 0.704 | composite z-score [6]: 0.191 | composite z-score [7]: 1.03 | z-score [8]: -0.814 (inactive) | composite z-score [9]: -0.0409 | composite z-score [10]: -0.0672 | composite z-score [11]: 0.477 | z-score [12]: 1.54 (inactive) | z-score [13]: -1.21 (inactive) | z-score [14]: 2.23 (inactive) | composite z-score [15]: 0.478 | z-score [16]: 1.85 (inactive) | composite z-score [17]: -0.0233 | composite z-score [18]: 0.414 | composite z-score [19]: 0.101 | composite z-score [20]: -0.0252

CC(C)C(=C=CC[C@@H](O)c1ccc(CO)o1)CCO
composite z-score [1]: -0.416 | composite z-score [2]: 0.443 | composite z-score [3]: 0.007 | composite z-score [4]: 0.768 | composite z-score [5]: -0.298 | composite z-score [6]: 0.632 | composite z-score [7]: 1.19 | z-score [8]: 0.136 (inactive) | composite z-score [9]: -0.304 | composite z-score [10]: 0.065 | composite z-score [11]: 0.821 | z-score [12]: 1.15 (inactive) | z-score [13]: -1.09 (inactive) | z-score [14]: -0.24 (inactive) | composite z-score [15]: 1.28 | z-score [16]: 1.17 (inactive) | composite z-score [17]: -0.237 | composite z-score [18]: 0.852 | composite z-score [19]: 0.116 | composite z-score [20]: -0.191

CCCCCCC#C[Si](O[C@H](c1ccccc1)c1cn(Cc2ccccc2)nn1)(C(C)C)C(C)C
composite z-score [1]: -0.331 | composite z-score [2]: -0.0435 | composite z-score [3]: 0.0339 | composite z-score [4]: 0.388 | composite z-score [5]: 0.433 | composite z-score [6]: -0.0854 | composite z-score [7]: -0.0419 | z-score [8]: -0.494 (inactive) | composite z-score [9]: 0.129 | composite z-score [10]: 0.243 | composite z-score [11]: 0.63 | z-score [12]: -0.501 (inactive) | z-score [13]: -1.19 (inactive) | z-score [14]: -0.287 (inactive) | composite z-score [15]: 0.468 | z-score [16]: 2.25 (inactive) | composite z-score [17]: -0.0153 | composite z-score [18]: 0.977 | composite z-score [19]: 0.6 | composite z-score [20]: 0.0334

CC(C)CCC[C@@H](C)[C@H]1CC[C@@]2(C)C3=C(CC[C@]12C)[C@@]1(C)CC[C@H](OC(=O)CCl)C(C)(C)C1CC3 (stereo not given in full)
composite z-score [1]: -0.503 | composite z-score [2]: 0.331 | composite z-score [3]: -0.0787 | composite z-score [4]: 0.422 | composite z-score [5]: 0.753 | composite z-score [6]: 0.0429 | composite z-score [7]: 0.59 | z-score [8]: -0.0513 (inactive) | composite z-score [9]: 0.104 | composite z-score [10]: -0.0237 | composite z-score [11]: -0.132 | z-score [12]: -0.0688 (inactive) | z-score [13]: -0.178 (inactive) | z-score [14]: -0.208 (inactive) | composite z-score [15]: 0.424 | z-score [16]: 3.26 (inactive) | composite z-score [17]: -0.145 | composite z-score [18]: 0.44 | composite z-score [19]: 0.847 | composite z-score [20]: 0.0143

CC(C)C[C@@H]1NC(=O)[C@@]23C(=O)N[C@@H](Cc4ccccc4)C2[C@H](C)[C@@]2(C)O[C@H]2C3/C=C/C/C=C\CNC(=O)[C@H](Cc2ccccc2)NC1=O (stereo not given in full)
composite z-score [1]: -0.215 | composite z-score [2]: -0.215 | composite z-score [3]: -0.101 | composite z-score [4]: -0.0045 | composite z-score [5]: 0.245 | composite z-score [6]: 0.974 | composite z-score [7]: 0.897 | z-score [8]: 0.259 (inactive) | composite z-score [9]: 0.0017 | composite z-score [10]: 0.03 | composite z-score [11]: 0.911 | z-score [12]: -0.664 (inactive) | z-score [13]: -19.9 (active) | z-score [14]: -0.602 (inactive) | composite z-score [15]: 0.574 | z-score [16]: 2.08 (inactive) | composite z-score [17]: -0.202 | composite z-score [18]: 0.404 | composite z-score [19]: 0.414 | composite z-score [20]: -0.0671
